Reference: PubChem BioAssay AID488969 (Vanderbilt High Throughput Screening Facility, 2010)
In all, about 110,000 compounds were measured (“z-score”: median about -0.1, highest 2% from about 2 on). The sample holds the highest values, similar compounds and a random draw of the others, so the mix is not that of the screen. Activity calls are given as the source filed them.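 How the source made its calls: active means z-score in the third read window above 3 or below -3; inactive means the rest.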

biological target: Metabotropic glutamate receptor 8 (Rattus norvegicus) (UniProt P70579); assay: mGluR8 Gi/Go-coupled signaling modulation – cell-based, rat, thallium flux, HTS, primary screen (AID 488969); details: HEK293 rat mGluR8, GIRK (G protein-gated inwardly rectifying potassium channel) thallium flux, FluoZin2; at 10 µM; stronger effect = higher value; submaximal glutamate (EC20) added with thallium
Sequence (P70579 whole entry, looked up): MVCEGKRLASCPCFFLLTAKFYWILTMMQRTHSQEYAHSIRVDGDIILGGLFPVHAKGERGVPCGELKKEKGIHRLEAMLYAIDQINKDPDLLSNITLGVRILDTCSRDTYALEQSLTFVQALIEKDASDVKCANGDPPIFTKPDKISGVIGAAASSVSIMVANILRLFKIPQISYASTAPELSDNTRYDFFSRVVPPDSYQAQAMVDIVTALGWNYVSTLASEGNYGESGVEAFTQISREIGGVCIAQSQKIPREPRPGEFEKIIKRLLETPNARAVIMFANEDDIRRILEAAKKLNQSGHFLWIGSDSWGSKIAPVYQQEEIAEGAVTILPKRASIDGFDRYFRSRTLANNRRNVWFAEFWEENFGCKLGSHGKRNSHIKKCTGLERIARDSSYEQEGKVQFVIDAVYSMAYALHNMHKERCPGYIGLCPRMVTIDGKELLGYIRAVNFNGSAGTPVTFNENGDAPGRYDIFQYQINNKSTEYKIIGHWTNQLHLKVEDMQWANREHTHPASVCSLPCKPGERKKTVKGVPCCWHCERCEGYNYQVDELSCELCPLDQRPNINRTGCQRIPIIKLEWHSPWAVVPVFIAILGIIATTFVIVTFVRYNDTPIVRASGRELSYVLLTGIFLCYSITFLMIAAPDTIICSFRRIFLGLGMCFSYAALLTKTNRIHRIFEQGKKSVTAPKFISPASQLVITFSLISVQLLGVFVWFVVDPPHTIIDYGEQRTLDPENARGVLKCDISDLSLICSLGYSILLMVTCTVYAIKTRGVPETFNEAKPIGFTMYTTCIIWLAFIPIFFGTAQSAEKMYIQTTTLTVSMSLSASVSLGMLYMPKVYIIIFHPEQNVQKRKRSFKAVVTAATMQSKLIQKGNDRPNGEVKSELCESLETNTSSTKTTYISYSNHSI

| SMILES | z-score |
| --- | --- |
| Cc1cc2oc(C(=O)N(Cc3ccccc3)C3CCS(=O)(=O)C3)cc(=O)c2cc1Cl (stereo unspecified) | -0.141 |
| Cn1c(SCC(=O)N2c3ccccc3CCc3ccccc32)nnc1-c1ccc(O)cc1 | 5.88 (active) |
| CC(C)CNC(=S)NC(=O)c1ccc(Cl)cc1Cl | 13.8 (active) |
| CC(=O)Nc1ccc(S(=O)(=O)N(C)CC(=O)OCC(=O)Nc2cccnc2Cl)cc1 | -0.172 |
| O=C1C=C(c2ccccc2)C(=O)N1Nc1ccccc1 | 0.219 |
| COC(=O)c1ccc(CSc2ccc3nnc(-c4cccc(F)c4)n3n2)o1 | -0.901 |
| CCOC(=O)c1cc(CC)sc1NC(=O)c1ccc(N2C(=O)CCC2=O)cc1 | -0.383 |
| COc1ccc(OC)c(NC(=O)CSc2nnc(CNC(=O)c3ccco3)o2)c1 | -0.27 |
| COc1ccc2c(c1)c(N=O)c(O)n2C | -0.55 |
| CS(=O)(=O)N1CCC(C(=O)NCc2ccco2)CC1 | 0.432 |
| S=c1sc2c(N3CCN(Cc4ccccc4)CC3)ncnc2n1-c1ccccc1 | 0.467 |
| CCCC(=O)OCCNc1cc(SCCC(=O)OC)c2nonc2c1[N+](=O)[O-] | -0.658 |
| CSc1ccccc1NC(=O)COc1ccc(Cl)cc1Cl | -0.15 |
| Cn1c(SCC(=O)N2c3ccccc3CCc3ccccc32)nnc1-c1cc2ccccc2cc1O | -0.13 |
| O=C(CSc1nc(-c2ccccc2)cc(C(F)(F)F)n1)NCCN1CCOCC1 | 2.92 |
| Fc1ccccc1N1CCN(CC2CC3C=CC2C3)CC1 (stereo unspecified) | -0.343 |
| CSc1nc(Sc2cccc(Cl)c2)c2ccccc2n1 | 0.093 |
| COc1cc(CNC2CCCC2)cc(Cl)c1OCc1ccc(F)cc1 | -0.271 |
| CC(=O)n1cc(Nc2ccccc2C(=O)O)c2ccccc21 | -1.18 |

| SMILES | z-score |
| --- | --- |
| Cc1cc(C(=O)N/N=C/c2ccc(-c3ccccc3Cl)o2)n[nH]1 | -0.496 |
| Cc1nn(-c2ccccc2)c(Cl)c1/C=C1\SC(=S)NC1=O | -0.842 |
| CCCCNC(=S)N(C)/N=C/c1ccc(OCC(=O)Nc2c(C)cc(C)cc2C)c(OC)c1 | 0.00502 |
| Cc1ccccc1-n1c(SCc2csc(Nc3ccccc3)n2)nnc1-c1cccnc1 | -0.897 |
| CCOC(=O)c1cc2nc(-c3ccco3)cc(C(F)(F)F)n2n1 | -1.72 |
| O=C(Nc1nc(=O)c2ccccc2s1)c1ccc(F)cc1 | 16.3 (active) |
| FC(F)(F)c1ccc(CSc2nccn2-c2ccccc2)cc1 | 0.167 |
| CCN(C(=O)CCN1C(=O)c2ccccc2C1=O)C1CCCCC1 | 0.156 |
| O=C(Nc1ccc(N2CCOCC2)cc1N1CCOCC1)c1cccs1 | -0.508 |
| CN1C(=O)c2oc3ccccc3c(=O)c2C1c1ccccn1 (stereo unspecified) | 8.59 (active) |
| CCOc1ccc(-n2c(SCc3nc(-c4ccc(C)cc4)no3)nnc2-c2ccncc2)cc1 | -0.127 |
| O=C(NNC(=S)Nc1cccc2ccccc12)c1cccc(Br)c1 | 13.9 (active) |
| CCc1ccc(-c2nc(CN3CCC(C(=O)N4CCN(c5ccccc5)CC4)CC3)c(C)o2)cc1 | 2.2 |
| CCN(CC)S(=O)(=O)c1ccc(N2CCCCC2)c(NC(=O)/C(C#N)=C/c2ccc(OC)cc2)c1 | -0.0436 |
| Cc1[nH]n(-c2ccccc2)c(=O)c1/C=N/O | -0.187 |
| O=C(CCSCCC(=O)NCc1ccc(F)cc1)NCc1ccc(F)cc1 | -0.471 |
| COCCC(=O)NC12CC3CC(CC(C3)C1)C2 | -0.301 |
| CCn1c(SCc2ccccc2Cl)nc2ccccc21 | 0.866 |
| CCOC(=O)N1CCN(C(=O)CSc2ncnc3ccccc23)CC1 | 3.04 (active) |

| SMILES | z-score |
| --- | --- |
| Cc1ccc(-c2n[nH]c(=S)n2Cc2ccccc2)cc1 | -0.277 |
| O=C(NCC1CCCO1)C(c1cccs1)N(C(=O)Cn1nnc(-c2cccs2)n1)C1CCCC1 (stereo unspecified) | -0.378 |
| Cc1cccc(OCC(=O)NC(=S)Nc2ccccc2N2CCOCC2)c1 | 3.14 (active) |
| Cc1ccc(C)n1-c1sc2c(c1C#N)CCCC2 | -0.0485 |
| COC(=O)c1c(N)c(C#N)c(C)n1-c1ccccc1 | -0.272 |
| O=C(NC(=S)N1CCCCC1)C12CC3CC(CC(C3)C1)C2 | 5.6 (active) |
| CCCCCCc1cc2cc(C(N)=O)c(=N)oc2cc1O | -1.44 |
| OCc1ccc(O)c2ncccc12 | 0.138 |
| CCCc1cc(=O)[nH]c(SCC(=O)N(Cc2ccccc2)C(C)C)n1 | -0.715 |
| COC(=O)c1sccc1NC(=O)COc1ccc(Cl)cc1Cl | -0.26 |
| O=C(COC(=O)C1=Cc2ccccc2OC1)NC1CCCC1 | -0.184 |
| CC(C)(C)N1CC2(c3ccccc3)CN(C(C)(C)C)CC(c3ccccc3)(C1)C2=O | 1.19 |
| CCOC(=O)N1CCN(C(=O)CN(c2cc(Cl)ccc2OC)S(=O)(=O)c2ccccc2)CC1 | -0.359 |
| N#Cc1ccc(-c2ccc(OCC(O)Cn3nnc4ccccc43)cc2)cc1 (stereo unspecified) | -0.106 |
| O=C(O)CSc1nnnn1-c1ccc2c(c1)OCCO2 | -0.0806 |
| Cc1cc(Cl)c(S(=O)(=O)N2CCCCCC2)cc1OCC(N)=O | 1.66 |
| Cn1cnnc1SCC(=O)Nc1sc2c(c1C#N)CCCCC2 | 0.0796 |
| Cn1c(CSc2nc3ccccc3s2)n[nH]c1=S | 1.41 |
